Source: PubChem (Broad Institute)
IDE exosite FP – exo-site inhibitors of human insulin-degrading enzyme. purified IDE, FL-6b probe fluorescence polarization; hits give low values. z-score at 20 µM. actives 6.3% (n = 17,000);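 active = z-score of -3 or lower, meaning strong loss of probe binding signal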;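 also: His-tagged human IDE residues 42-1019 made in E. coli with 30 nM FL-6b probe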
An asterisk follows results filed as active; ! = not confirmed by another sample. This is one part of a sample in which hits are shown more often than they occur.

SMILES | IDE exosite FP
COc1ccccc1-c1ccc([C@@H]2[C@H]3CN(C(=O)c4ccncc4)CCCCN3[C@H]2CO)cc1 | -14*
CN(C)C(=O)c1cccc(-c2ccc([C@@H]3[C@@H](C#N)N(C(=O)C4CC4)[C@H]3CO)cc2)c1 | 0.87
O=C(Nc1ccccc1)N1CCCCN2[C@H](C1)[C@@H](c1ccc(C#Cc3ccccc3)cc1)[C@@H]2CO | 0.19
CCCC#Cc1ccc([C@@H]2[C@H](CO)N3C(=O)CN(C(=O)c4ccccn4)C[C@@H]23)cc1 | -3.2*
COc1ccccc1S(=O)(=O)N1[C@@H]2CNC[C@H]1C2c1ccc(/C=C/c2ccccc2)cc1 (some centres not stated) | -5.2*!
COc1ccc(C#Cc2ccc([C@@H]3[C@H](CO)N4CCCCN(Cc5ccncc5)C[C@@H]34)cc2)cc1 | 1.2
CCC(=O)N1[C@H](CO)[C@H](c2ccc(-c3ccccc3OC)cc2)[C@@H]1CNC(C)=O | -15*
COc1cccc(-c2ccc([C@H]3[C@H]4CN(C(=O)c5cccnc5)CC(=O)N4[C@H]3CO)cc2)c1 | -0.65
CN(C)C(=O)c1ccc(-c2ccc([C@@H]3[C@@H](CO)N4C(=O)CN(C(=O)CC5CC5)C[C@@H]34)cc2)cc1 | 1.4
CCCNC(=O)N1CC(=O)N2[C@@H](CO)[C@H](c3ccc(-c4cccc(C)c4)cc3)[C@@H]2C1 | -16*
C/C=C/c1ccc([C@H]2[C@@H](CO)N(C(C)=O)[C@H]2CNC(=O)c2ccccc2)cc1 | -0.5
COc1ccccc1-c1ccc([C@@H]2[C@@H](C#N)N(C(=O)NC(C)C)[C@@H]2CO)cc1 | -13*
C/C=C/c1ccc([C@@H]2[C@@H](CO)N3C(=O)CN(Cc4ccc(C)cc4)C[C@@H]23)cc1 | 1.2
O=C(c1ccccc1F)N1CC(=O)N2[C@@H](CO)[C@H](c3ccc(C#Cc4ccc(F)cc4)cc3)[C@@H]2C1 | 2.1
CCS(=O)(=O)NCC[C@@H]1CC[C@H](NC(=O)Nc2cc(Cl)cc(Cl)c2)[C@@H](CO)O1 | 0.75
Cc1ccccc1S(=O)(=O)N1CCCCN2[C@H](CO)[C@@H](c3ccc(-c4cccnc4)cc3)[C@H]2C1 | -0.049
CCCNC(=O)N1CC(=O)N2[C@H](C1)[C@@H](c1ccc(C#Cc3cccc(F)c3)cc1)[C@@H]2CO | -3
O=C(C1CC1)N1CC(=O)N2[C@H](CO)[C@H](c3ccc(C#Cc4cccc(F)c4)cc3)[C@@H]2C1 | -4.2*
C[C@H](NC(=O)C[C@H]1C=C[C@@H](NC(=O)c2cccnc2)[C@H](CO)O1)c1ccccc1 | -0.65
COc1cccc(-c2ccc([C@H]3[C@@H](CO)N4CCCCN(Cc5cncnc5)C[C@H]34)cc2)c1 | -6.6*
Cc1ccccc1-c1ccc([C@@H]2[C@@H](CO)N3CCCCN(C(=O)Nc4cccc(F)c4)C[C@@H]23)cc1 | -1.5
CCN1CC(=O)N2[C@H](CO)[C@@H](c3ccc(Br)cc3)[C@H]2C1 | -0.41
CCCNC(=O)N1CC(=O)N2[C@H](C1)[C@H](c1ccc(-c3ccc(C)cc3)cc1)[C@@H]2CO | -3.6*
N#C[C@H]1[C@@H](c2ccccc2)[C@H](CO)N1C(=O)Cc1ccccn1 | 2.5
O=C(NC1CCCCC1)N1CC(=O)N2[C@H](C1)[C@H](c1ccc(-c3ccncc3)cc1)[C@@H]2CO | -0.15
SMILES | IDE exosite FP
N#C[C@@H]1[C@@H](c2ccc(C#Cc3ccccc3F)cc2)[C@H](CO)N1C(=O)C1CCCCC1 | 1.4
CC(C)C#Cc1ccc([C@@H]2[C@@H](C#N)N(C(=O)CN(C)C)[C@@H]2CO)cc1 | 1.7
CN(C)C(=O)c1ccc(-c2ccccc2[C@H]2[C@H](C#N)N(C(=O)C3CC3)[C@H]2CO)cc1 | -0.68
CCCC#Cc1ccc([C@@H]2[C@@H](CO)N(C(=O)C3CC3)[C@H]2C#N)cc1 | 4.8
O=C(Cc1cccnc1)N1CC(=O)N2[C@@H](CO)[C@H](c3ccc(/C=C/c4ccccc4)cc3)[C@@H]2C1 | -2.7
CCC(=O)NC[C@H]1[C@H](c2ccccc2)[C@H](CO)N1C(=O)C1CCC1 | 0.23
COc1ccc(-c2ccc([C@H]3[C@H](CO)N4C(=O)CN(C(=O)C5CCCC5)C[C@@H]34)cc2)cc1 | 1.7
CCCNC(=O)NC[C@H]1[C@H](c2ccc(C3=CCCC3)cc2)[C@H](CO)N1C(=O)CC | 0.26
COCC(=O)N1[C@@H](C#N)[C@@H](c2ccc(-c3cccc(F)c3)cc2)[C@@H]1CO | 3.3
COc1ccc(NC(=O)N2CCCCN3[C@H](C2)[C@@H](c2ccc(-c4ccccc4F)cc2)[C@@H]3CO)cc1 | 0.93
COc1cccc(C(=O)Nc2ccc3c(c2)C(=O)N(C)[C@H]2CC[C@H](CC(=O)N[C@H](C)c4ccccc4)O[C@H]2CO3)c1 | -1
Cc1ccc(-c2ccc([C@H]3[C@@H](CO)N4CCCCN(Cc5cncnc5)C[C@H]34)cc2)cc1 | -0.17
CO[C@H]1CC[C@@H]2CCOc3ccc(C#N)cc3C(=O)N(C)C[C@@H](c3ccccc3)CC(=O)N(C)C[C@H]1O2 | -0.95
